Among the data in ChEMBL document CHEMBL1157539, “Thousands of chemical starting points for antimalarial lead identification” (Nature, 2010) are Inhibition values, retold here.

Holding throughout (assay type): functional
In test [1] the test system is Plasmodium falciparum. The test can be described thus: GSK_TCMDC: Inhibition of Plasmodium falciparum 3D7 in whole red blood cells, using parasite LDH activity as an index of growth. Test compounds present at 2uM.
Test [2] concerns Plasmodium falciparum. The test can be described thus: GSK_TCMDC: Inhibition of Plasmodium falciparum Dd2 in whole red blood cells, using parasite LDH activity as an index of growth. Test compounds present at 2uM.
The next test deals with HepG2. In words: GSK_TCMDC: Percent inhibition of human HepG2 cell line. Test compounds present at 10uM.

With `O=C(/C=C/c1ccc(Cl)c(Cl)c1)NCCCCCN1CCC(NC(=O)NC2CCCCC2)CC1`, the Inhibition (in general, the share of the control response that was lost under treatment) in the test on Plasmodium falciparum [1] is 96%; with Plasmodium falciparum [2], 44%; in the test with HepG2, 22%.
As for `O=C(NCC1CCN(Cc2cccc(C(F)(F)F)c2)C1)c1cc(-c2cccc(C(F)(F)F)c2)cs1.O=C(O)C(F)(F)F` (stereo not given), the Inhibition with Plasmodium falciparum [1] is 100%; in the test with Plasmodium falciparum [2], 74%; in the test with HepG2, 35%.
For `COc1cccc(C2CCN(CCCCNC(=O)c3ccc(NC(=O)c4ccc(Cl)cc4)cc3)CC2)c1` the same measures were 99%, 40% and 18%.
Consider `Cc1ccc(F)cc1S(=O)(=O)Nc1cccc(CCN2CCC(N3CCCCC3)CC2)c1`, for which the values for the Inhibition in the test with Plasmodium falciparum [1], in the test with Plasmodium falciparum [2] and in the test on HepG2 were 96%, 9% and 15%, respectively.
Take `CCCC(C)NC(=O)[C@H](CC1CCCCC1)NC(=O)c1ccc(O)c(-c2ccc(OC)cc2)c1` (stereo not given in full): the Inhibition with Plasmodium falciparum [1] was 89%; with Plasmodium falciparum [2], 37%; in the test on HepG2, 3%.
Turning to `COc1ccc2c(N/N=C/c3ccccc3[N+](=O)[O-])ccnc2c1`, the Inhibition in the test on Plasmodium falciparum [1] turned out to be 100%; in the test on Plasmodium falciparum [2], 97%; with HepG2, 98%.
Take `CC(=O)Nc1ccc(C(=O)Nc2cccc(-c3ccc(-c4nc5cc(C(F)(F)F)ccc5[nH]4)s3)c2)cn1`: the figures for the Inhibition in the test on Plasmodium falciparum [1], in the test on Plasmodium falciparum [2] and in the test on HepG2 were 100%, 98% and 42%, respectively.
The like results for `COc1cccc(C(=O)Nc2ccc(Nc3nc(C)cc(N(C)C)n3)cc2)c1OC` were, in that order, 90%, 9% and 0%.
`CN(C)CCC1CCN(CCS(=O)(=O)c2cccc(Nc3ccc(-c4cccc(F)c4)cn3)c2)CC1`: the Inhibition with Plasmodium falciparum [1] came out at 100%; in the test with Plasmodium falciparum [2] it was 59%; with HepG2, 94%.
The like results for `Cc1noc(-c2ccc(N3CCC(C(=O)N4CCN(C(C)C)CC4)CC3)cc2)n1.Cl` were, in that order, 95%, 0% and 0%.
